PAX8 inh HTS: lowers PAX8-driven luciferase in RMG-I cells; RMG-I TPO-luciferase reporter, SteadyGlo, 24 h; inhibition, % at 12.6 µM; 360,000 tested, 1.2% active; AID 652154;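 active = mean replicate inhibition at least 60% with every replicate also reaching 60%; inconclusive = only one of the two criteria is met; inactive = mean below 60% and not all replicates reaching 60%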;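 note: luciferase light reporting Pax8 driven TPO promoter activity; plate controls were median of neutral control wells for no effect and mitoxantrone controls for full effect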
HIF-2a inh: blocks HIF-2a reporter activity; 786-0 RCC cells HIF-2a reporter, luciferase luminescence, overnight; inhibition, % at 18.8 µM; 360,000 tested, 0.72% active;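 active = inhibition of the luminescence signal of 40% or more relative to plate controls, in a single-dose primary screen at 18.75 µM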
LMP1 NFkB inh: reduces LMP1-driven NF-kappaB luciferase signal | AID 504558 | LMP1-induced NF-kappaB luciferase reporter cells, luminescence | inhibition, % at 12.5 µM | 350,000 tested, 0.69% active; in the data active = inhibition above about 41%; inconclusive = no clear call, values can overlap the other calls;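 note: 0% = neutral control wells and 100% = reference inhibitor control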
Shn3 3UTR inh: reduces Shn3 3'UTR luciferase signal in osteoblasts | 360,000 tested, 0.52% active | inhibition, % at 12.5 µM | Clone20 osteoblast Shn3 3'UTR firefly luciferase, 24 h;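 active = mean inhibition of at least 75% with every replicate also reaching 75%; inconclusive = mean inhibition at least 75% but some replicate below; inactive = mean inhibition below 75%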;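 note: 0% = median of neutral control wells and 100% = pilot-screen positive control compound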
Peg3 promoter: reduces Peg3 promoter-driven luciferase expression in HeLa. HeLa PEG-Prom luciferase reporter, luminescence, overnight. inhibition, % at 20 µM. 360,000 tested, 1.7% active;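 active = inhibition of at least 50% at 20 µM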
TRPM1 prom inh: reduces MITF-dependent TRPM1 promoter luciferase signal | 330,000 tested, 0.83% active | inhibition, % at 12.5 µM | SK-MEL-5 TRPM1 promoter luciferase, 24 h | AID 488899;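 active = mean inhibition across replicates of 60% or more, whatever share of single replicates reaches that level; inconclusive = some that reach 60%, reason not given; inactive = mean inhibition across replicates below 60%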
Numbers without * were called inactive; ? = inconclusive; . = no result given. Only some compounds are listed: those with a hit (about 2.8% of all), similar ones and a draw of the others.

SMILES | PAX8 inh HTS | HIF-2a inh | LMP1 NFkB inh | Shn3 3UTR inh | Peg3 promoter | TRPM1 prom inh
CCc1nc(Nc2cccc(O)c2)c2oc3ccccc3c2n1 | . | 10 | -10 | -2 | 57* | -7
O=[N+]([O-])c1ccc(N=Nc2c(Cl)cc(O)cc2Cl)cc1 | 98* | -196 | 35 | 72 | 72* | 18
CSc1nc(-c2ccc(Cl)cc2)c(C#N)c(=O)[nH]1 | -3 | 15 | 3 | -10 | 16 | 7
CN(C(=O)COC(=O)C1CCN(S(=O)(=O)c2c(Cl)cccc2Cl)CC1)C1CCS(=O)(=O)C1 (centres undefined) | 113* | 7 | 2 | 7 | 2 | -10
CNC(=O)C[C@H]1CC[C@H]2[C@@H](COc3ccc(NC(=O)Nc4cccc(C#N)c4)cc3C(=O)N2C)O1 | -16 | . | . | . | . | .
C[C@@H]1CCCCO[C@@H](CN(C)C(=O)Nc2ccc(F)cc2)[C@H](C)CN([C@H](C)CO)C(=O)c2cc(NC(=O)CCCN(C)C)ccc2O1 | -1 | . | . | . | . | .
N#C[C@@H]1[C@@H](c2ccc(-c3ccccc3F)cc2)[C@@H](CO)N1C(=O)Cc1ccccc1 | 5 | . | . | . | . | .
CC1=NN(c2ccccc2)C(=O)/C1=C\C=C\c1ccccc1 | -16 | 87* | . | 15 | 71* | .
C[C@@H]1CCCCO[C@H](CN(C)Cc2ccccc2)[C@H](C)CN([C@@H](C)CO)C(=O)c2cc(NC(=O)Nc3ccccc3)ccc2O1 | -10 | . | . | . | . | .
c1ccc2c(c1)CCN(c1nc3cc4c(cc3s1)OCCO4)C2 | 82* | 47* | 25 | 34 | 40 | 56
C[C@H]1CN([C@@H](C)CO)S(=O)(=O)c2ccc(C#Cc3ccncc3)cc2O[C@@H]1CN(C)C(=O)C1CCCCC1 | 45 | . | . | . | . | .
CN(C)CCCNC(=O)C[C@@H]1CC[C@H]2[C@H](COc3ccc(NC(=O)C4CCC4)cc3C(=O)N2C)O1 | 0 | . | . | . | . | .
C[C@@H]1CN([C@H](C)CO)C(=O)Cc2cc(NC(=O)Nc3ccccc3)ccc2O[C@@H]1CN(C)Cc1ccncc1 | 9 | . | . | . | . | .
Cc1ccc(N(C)S(=O)(=O)c2cc(-c3cnc(C4CC4)o3)ccc2C)cc1 | 12 | 29 | -7 | 37 | 36 | -3
CC(C)(C)c1cc(C(=O)N/N=C/c2ccccc2O)n(-c2ccccc2)n1 | -12 | 8 | 9 | 91* | 50* | 48
COc1ccc(OC)c(N=Nc2c(O)c3ccccc3[nH]c2=O)c1 | 37 | 5 | -22 | -7 | 70* | 26
CN1CCN(C(=O)C[C@H]2CC[C@H]3[C@@H](COC[C@H](O)CN3C(=O)Nc3ccc(Cl)cc3)O2)CC1 | -44 | . | . | . | . | .
CCCN1C[C@@H](C)[C@@H](OC)CN(C)C(=O)c2ccc(NC(=O)c3cnccn3)cc2OC[C@@H]1C | 8 | . | . | . | . | .
COc1cccc(-c2ccc3c(c2)[C@H]2[C@H](CCN2C(=O)NC2CCCCC2)[C@H](CO)N3C)c1 | 66* | . | . | . | . | .
C[C@H]1CN([C@@H](C)CO)C(=O)CCCn2nncc2CO[C@H]1CN(C)C(=O)Nc1ccc(-c2cccs2)cc1 | 66* | . | . | . | . | .
Cc1cc(C(=O)Nc2ccc(Cl)cc2)c(C)n1-c1ccccc1 | 26 | 73* | . | . | 87* | .
CC(C)(C)C1CCc2c(sc3nc(SCC(=O)O)nc(N)c23)C1 (centres undefined) | -55 | 55* | 5 | 27 | -83 | -2
Cc1cc(C)cc(NC(=O)CCc2c(C)nn(-c3ccc(N4CCCCC4)nn3)c2C)c1 | -105 | -238 | -34 | -93 | -180 | -76
CC(C)(C)c1nnc(NC(=O)CCS(=O)(=O)Cc2ccccc2)s1 | 84* | 4 | -4 | 8 | -16 | 7
COC(=O)C1=C(SC)N(c2ccccc2)C(c2ccccc2)CC1=O (centres undefined) | 91* | -1 | 3 | 11 | 3 | -10
SMILES | PAX8 inh HTS | HIF-2a inh | LMP1 NFkB inh | Shn3 3UTR inh | Peg3 promoter | TRPM1 prom inh
C[C@@H]1CN([C@@H](C)CO)C(=O)Cc2cc(NC(=O)C3CCCCC3)ccc2O[C@@H]1CN(C)C | -18 | . | . | . | . | .
O=c1[nH]c(=O)n([C@H]2C[C@H](O)[C@@H](CO)O2)cc1C(F)(F)F | -12 | 8 | 46* | 30 | 22 | 13
COCC(=O)Nc1ccc2c(c1)C(=O)N(C)[C@@H]1CC[C@H](CC(=O)OC)O[C@@H]1CO2 | -21 | . | . | . | . | .
CC(C)C1CC(CCNCc2ccc3c(c2)OCO3)(c2ccccc2)CCO1 (centres undefined) | 7 | 15 | -3 | 15 | -22 | -15
Cc1ccc(S(=O)(=O)N(C)C[C@H]2OCCCC[C@H](C)Oc3ccc(NS(=O)(=O)c4ccc(F)cc4)cc3C(=O)N([C@H](C)CO)C[C@@H]2C)cc1 | 80* | . | . | . | . | .
Cc1ccc(S(=O)(=O)CCC(=O)c2ccc(O)cc2O)cc1 | 97* | 8 | 10 | -12 | -5 | 7
O=C(C[C@H]1CC[C@H]2NC[C@H](O)COC[C@@H]2O1)NCCc1ccccc1 | 11 | . | . | . | . | .
COc1ccc(-c2cc(C#N)nc(Cl)n2)cc1 | 2 | 14 | 3 | 8 | 39 | 66*
COc1ccc(C#Cc2ccc3c(c2)[C@]2(C(=O)N3)[C@H](c3ccccc3OCCO)N3[C@H](c4ccccc4)[C@H](c4ccccc4)OC(=O)[C@H]3[C@@H]2C(=O)NC[C@H](O)c2ccccc2)cc1 | 89* | . | . | . | . | .
Cc1ccc(NC(=O)Nn2cnnc2)cc1Cl | -5 | -2 | 3 | 32 | 1 | -5
O=C1C2C3C=CC(CO)(O3)C2C(=O)N1c1ccccc1-c1ccccc1 (centres undefined) | . | 11 | 35 | 72 | 105* | 23
COc1ccc(S(=O)(=O)N2CCN(c3cc(-c4ccccc4)nc4ncnn34)CC2)cc1 | . | 2 | -13 | 87* | 32 | 20
C/C=C/c1cccc(-c2nc(C(=O)N(C)C)cc3c2[C@H](CCO)N([S@@](=O)C(C)(C)C)C3)c1 | -17 | . | . | . | . | .
COc1ccc(C(=O)C(CCCCC(CN(C)C)C(=O)c2ccc(OC)cc2)CN(C)C)cc1 (centres undefined) | . | 15 | -30 | -28 | 46 | 51
Nc1ncn([C@H]2C[C@H](O)[C@@H](CO)O2)c(=O)n1 | 107* | -7 | -14 | 22 | -20 | -6
Cc1ccc(C(=O)N2CCN(c3ccc(NC(=O)c4ccc5c(c4)OCCO5)cc3)CC2)cc1 | 13 | 13 | 19 | 70 | 27 | 47
COc1ccc(CNc2nc3c(c(=O)n(Cc4ccc(F)cc4)c(=O)n3C)n2C)cc1 | 71* | 27 | 26 | 25 | 50* | 13
O=[N+]([O-])/C=C/c1cn(Cc2ccc(F)cc2)c2ccccc12 | . | 22 | 13 | 33 | 53* | 22
Cc1cc(C)c(C#N)c(SCc2ccc(F)cc2)n1 | 12 | -4 | 2 | -7 | 4 | -4
CC(C)Oc1ccccc1C1CC(=O)Nc2cc3c(cc21)OCO3 (centres undefined) | 68* | 30 | 6 | 69 | 20 | 37
CCOCCOC(=O)c1[nH]c2c(c1C)C(=O)CC(c1ccccc1)C2 (centres undefined) | 82* | -16 | 5 | 30 | -23 | 33
O=C(c1ccccc1)c1coc2c1C(=O)c1ccccc1C2=O | 10 | -114 | -16 | -23 | -140 | 24
CN(C)CCCNC(=O)C[C@H]1CC[C@H]2[C@@H](COc3ccc(NC(=O)C4CCC4)cc3C(=O)N2C)O1 | 13 | . | . | . | . | .
O=C1S/C(=C\c2ccc(N3CCOCC3)o2)C(=O)N1Cc1c(F)cccc1Cl | . | -1 | -1 | 96* | 8 | 2
COC(=O)C[C@@H]1CC[C@H]2[C@@H](COc3ccc(NC(=O)c4ccc(F)cc4)cc3C(=O)N2C)O1 | 0 | . | . | . | . | .

Bioassay records from PubChem.
